Test results as given in PubChem BioAssay (NCI).
Compounds without any hit were thinned out: in the full panel of roughly 83,000, 20% have a hit.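 48-hour exposure, single concentration, 96-well plates; percent growth endpoint where 0 means no net growth. Active: below 10.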 Unmarked numbers belong to inactive results. Activity calls are given as the source filed them.

How the values were obtained:
Experiment in all cases: NCI-60 one-dose screen, 48 h (100 = growth as untreated, 0 = no growth, -100 = all killed)
Details in all cases: 10 µM unless noted
SR leukemia = system: SR leukemia
RPMI-8226 leukemia = system: RPMI-8226 leukemia
OVCAR-8 ovarian = system: OVCAR-8 ovarian
OVCAR-5 ovarian = system: OVCAR-5 ovarian
OVCAR-4 ovarian = system: OVCAR-4 ovarian
SK-OV-3 ovarian = system: SK-OV-3 ovarian
IGROV1 ovarian = system: IGROV1 ovarian
OVCAR-3 ovarian = system: OVCAR-3 ovarian
HS 578T breast = system: HS 578T breast
NCI/ADR-RES ovarian = system: NCI/ADR-RES ovarian
T-47D breast = system: T-47D breast
BT-549 breast = system: BT-549 breast
MDA-MB-435 melanoma = system: MDA-MB-435 melanoma
SW-620 colon = system: SW-620 colon
MCF7 breast = system: MCF7 breast
HCT-116 colon = system: HCT-116 colon
HCC-2998 colon = system: HCC-2998 colon
KM12 colon = system: KM12 colon

Structure (SMILES)	growth (SR leukemia)	growth (RPMI-8226 leukemia)	growth (OVCAR-8 ovarian)	growth (OVCAR-5 ovarian)	growth (OVCAR-4 ovarian)	growth (SK-OV-3 ovarian)	growth (IGROV1 ovarian)	growth (OVCAR-3 ovarian)	growth (HS 578T breast)	growth (NCI/ADR-RES ovarian)	growth (T-47D breast)	growth (BT-549 breast)	growth (MDA-MB-435 melanoma)	growth (SW-620 colon)	growth (MCF7 breast)	growth (HCT-116 colon)	growth (HCC-2998 colon)	growth (KM12 colon)
COc1ccc(-c2ccc(=O)oc2-c2cc(OC)c(OC)c(OC)c2)cc1O	0.907% (active)	9.69% (active)	14.2%	22.8%	39.8%	25.9%	3.86% (active)	-72.7% (active)	-2.33% (active)	12.9%	67.8%	5.78% (active)	-37.5% (active)	9.8% (active)	1.84% (active)	-67.4% (active)	-2.78% (active)	1.71% (active)
O=C(Nc1ccccc1O)c1ccc(CNC(=O)c2sccc2Nc2ccnc(C(F)(F)F)c2)cc1	36.2%	24.3%	35.8%	45.6%	48.3%	57.2%	41%	41.3%	14.6%	24.1%	40.1%	59.5%	39.3%	41.9%	30.1%	26.3%	65.4%	60.9%
COc1cc2cc(NCc3cccc(Cl)c3)nc(C)c2cc1OC	29.6%	8.04% (active)	45.3%	43.7%	68%	56.9%	24.6%	60.1%	76.3%	42.5%	52.7%	23.1%	4.19% (active)	17%	55.4%	8.02% (active)	38.9%	38.8%
COc1ccccc1CNc1c2ccccc2nc2ccccc12	9.9% (active)	8.12% (active)	31.9%	49.8%	42.2%	61.4%	26.3%	54.3%	62%	34.8%	46.2%	77%	42.6%	22.1%	16.8%	12.7%	38.8%	32.9%
COCCn1cc(-c2csc(-c3cn(C)c4ccc(Br)cc34)n2)c2cccnc21	31.3%	60.7%	56.3%	68.3%	71%	71.9%	80.2%	80.3%	63%	60%	17.6%	64.6%	61.2%	21.9%	50.2%	49.2%	25.7%	23.8%
CC1(C)COB(OCC(C)(C)COB2OCC(C)(C)CO2)OC1	102%	118%	100%	108%	113%	109%	105%	110%	108%	109%	104%	105%	110%	110%	107%	101%	104%	103%
O=C(O)c1cn(C2CC2)c2cc(N3CCN(Cc4ccc5ccccc5c4O)CC3)c(F)cc2c1=O	6.63% (active)	73.5%	14.4%	51%	32.5%	49.7%	33.3%	-26.2% (active)	-1.88% (active)	48%	30.9%	-59.1% (active)	33.6%	36.1%	17%	14.5%	41.9%	42.4%
c1cc2c(ccc3[nH]c(-c4ccc5[nH]ncc5c4)c4c(c32)CCCC4)n1	-7.05% (active)	45.8%	64.4%	80.4%	80.7%	63.4%	67.6%	72.5%	75.7%	83.2%	38.9%	53.2%	68.9%	60.8%	23.3%	38%	93.6%	67.9%
Fc1cc2c(cc1Cl)N(c1ncnc3ccc(-c4ccc5n[nH]nc5c4)cc13)CC2	66.8%	92%	85.6%	76.5%	81.3%	95.6%	32.2%	69%	58.2%	87.3%	65.5%	88.2%	92.4%	96.9%	80.3%	96.7%	92.1%	97.7%
O=S(=O)(Nc1ccc(Cl)c(C(F)(F)F)c1)c1ccc(-c2cnc(C3CC3)o2)cc1	3.51% (active)	8.83% (active)	5.21% (active)	19.2%	25.7%	0.753% (active)	24.3%	9.38% (active)	-1.41% (active)	2.96% (active)	12.8%	23.7%	2.82% (active)	22.4%	15.4%	10.1%	25.1%	8.14% (active)
O=C(/C=C/c1ccccc1)Nc1ncc(Cc2ccccc2Cl)s1	17.9%	25.4%	39.5%	44%	70.2%	44.4%	31.5%	-24.2% (active)	28.2%	9.49% (active)	21.1%	55.2%	-44.4% (active)	31.4%	18.9%	16%	35.4%	14%
Cc1c(O)cc(-c2cnc(Nc3ccccc3)s2)c(O)c1C	87.4%	82.5%	94%	111%	84.8%	94.5%	79.2%	102%	87.5%	96.5%	68.6%	91.8%	101%	104%	82.2%	97.8%	118%	95.9%
COc1cc(OCc2cccc(Br)c2C)cc(OC)c1C=O	82.6%	52.8%	89.9%	55.5%	67.7%	94.8%	61.8%	87.1%	89.1%	89.7%	37.8%	70.9%	87.8%	88.6%	63.9%	68%	96.5%	94.5%
COc1cc(C2CC(c3ccc(Nc4nc(Nc5ccc(Cl)cc5)nc(Nc5ccc(Cl)cc5)n4)cc3)=NN2C(C)=O)cc(OC)c1OC (stereo unspecified)	72.7%	32%	107%	92.8%	97.3%	126%	85.7%	105%	122%	92.7%	69.2%	104%	89.1%	106%	89%	84.9%	100%	106%
CN(C)CCNC(=O)c1cc2c3cc(Cl)ccc3[nH]c2c2ncccc12	-17.6% (active)	-11% (active)	19%	32.7%	34.1%	46.1%	20.9%	0.195% (active)	24.2%	25.3%	24%	29.5%	-41.3% (active)	-2.12% (active)	-16.1% (active)	-56.6% (active)	-45.1% (active)	25.2%
Oc1c(I)cc(I)cc1CNCCN(Cc1ccccn1)Cc1ccccn1	-9.62% (active)	-12.3% (active)	-19.7% (active)	-24.3% (active)	-48.5% (active)	-74.7% (active)	-66.3% (active)	-59.7% (active)	-11.3% (active)	-18.4% (active)	-36% (active)	-33.6% (active)	-66.6% (active)	-42.5% (active)	-6.6% (active)	-45.1% (active)	-86.8% (active)	-38.9% (active)
Cn1cc(-c2csc(-c3cn(C(=O)OC(C)(C)C)c4ccc(Br)cc34)n2)c2ccnc(Cl)c21	39.2%	79.4%	59.8%	105%	65.3%	82.8%	89.1%	97.3%	2.06% (active)	71.8%	66.8%	63.9%	63.7%	75.8%	82.8%	64.7%	95%	90.4%
